About 83,000 compounds went through this panel and 20% of them were active in at least one assay; those are over-represented in the sample as a whole.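 Results are percent growth after 48 hours of single-concentration exposure. 100 means growth as in untreated cells, lower positive values show inhibition; negative values down to -100 show cell death.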 The source made the active and inactive calls. How the source made its calls: active means growth percent below 10; inactive means the rest.
Columns and labels:
Assay in all cases: NCI-60 one-dose screen, 48 h (100 = growth as untreated, 0 = no growth, -100 = all killed)
Settings in all cases: 10 µM unless noted
SR leukemia = tested on: SR leukemia
RPMI-8226 leukemia = tested on: RPMI-8226 leukemia
OVCAR-8 ovarian = tested on: OVCAR-8 ovarian
OVCAR-5 ovarian = tested on: OVCAR-5 ovarian
OVCAR-4 ovarian = tested on: OVCAR-4 ovarian
SK-OV-3 ovarian = tested on: SK-OV-3 ovarian
IGROV1 ovarian = tested on: IGROV1 ovarian
OVCAR-3 ovarian = tested on: OVCAR-3 ovarian
HS 578T breast = tested on: HS 578T breast
NCI/ADR-RES ovarian = tested on: NCI/ADR-RES ovarian

Measured: growth

CCN1CCN(Cc2ccc(C(=O)Nc3ccc(C)c(Oc4ccc(-c5[nH]nc6ncnc(N)c56)cc4)c3)cc2C(F)(F)F)CC1
inactive: SR leukemia 11.3% | RPMI-8226 leukemia 65.8% | OVCAR-8 ovarian 96.7% | OVCAR-5 ovarian 94.9% | OVCAR-4 ovarian 87% | SK-OV-3 ovarian 99.8% | IGROV1 ovarian 82.1% | OVCAR-3 ovarian 116% | HS 578T breast 64.9% | NCI/ADR-RES ovarian 67.2%

COc1cc(-c2nn(C(C)(C)C)cc2-c2ccnc(NCCCNS(=O)(=O)c3cccc(F)c3)n2)ccc1Cl
inactive: SR leukemia 50.6% | RPMI-8226 leukemia 51.8% | OVCAR-8 ovarian 89.3% | OVCAR-5 ovarian 80.5% | OVCAR-4 ovarian 45.8% | SK-OV-3 ovarian 102% | IGROV1 ovarian 48.9% | OVCAR-3 ovarian 85% | HS 578T breast 80.3% | NCI/ADR-RES ovarian 74.5%

O=C(CSc1nnc(-c2ccc(Cl)cc2)n1-c1ccccc1)Nc1ccc(Br)cc1
inactive: SR leukemia 13.3% | RPMI-8226 leukemia 17.5% | IGROV1 ovarian 16.6% | HS 578T breast 17.8%
active: OVCAR-8 ovarian -27.5% | OVCAR-5 ovarian 2.37% | OVCAR-4 ovarian -1.23% | SK-OV-3 ovarian -35.9% | OVCAR-3 ovarian -24.5%

NC(N)=Nc1ccc(Oc2cccc(Nc3ccc(Br)c(C(F)(F)F)c3)c2)cc1
active: SR leukemia -43.5% | RPMI-8226 leukemia -44.1% | IGROV1 ovarian 0.582% | HS 578T breast 9.28%
inactive: OVCAR-8 ovarian 51.2% | OVCAR-5 ovarian 40.3% | OVCAR-4 ovarian 39.8% | SK-OV-3 ovarian 67.4% | OVCAR-3 ovarian 13.7% | NCI/ADR-RES ovarian 93.7%

N#Cc1c(NC(=O)c2cccc(C(F)(F)F)c2F)sc2c1CCC(=O)C2
inactive: OVCAR-8 ovarian 11.7%
active: SR leukemia 0.648% | RPMI-8226 leukemia -24.6% | OVCAR-5 ovarian -6.14% | OVCAR-4 ovarian -36.3% | SK-OV-3 ovarian 5.3% | IGROV1 ovarian -0.691% | OVCAR-3 ovarian -40.5% | HS 578T breast -17%

COc1cc(C2N=C(NNc3ccccc3)NC(C)=C2C(C)=O)ccc1O (centres undefined)
inactive: SR leukemia 57.7% | RPMI-8226 leukemia 110% | OVCAR-8 ovarian 94.2% | OVCAR-5 ovarian 92.7% | OVCAR-4 ovarian 93% | SK-OV-3 ovarian 90.1% | IGROV1 ovarian 69.9% | OVCAR-3 ovarian 122% | HS 578T breast 108% | NCI/ADR-RES ovarian 87.8%

O=C(CN1CCN(c2cc(=O)n(-c3ccccc3)c3ccccc23)CC1)Nc1nc(-c2ccccc2)cs1
inactive: SR leukemia 51.3% | RPMI-8226 leukemia 46.2% | OVCAR-8 ovarian 69.8% | OVCAR-5 ovarian 94.1% | OVCAR-4 ovarian 23.3% | SK-OV-3 ovarian 70.7% | IGROV1 ovarian 67.5% | OVCAR-3 ovarian 72.5% | HS 578T breast 82.9% | NCI/ADR-RES ovarian 62.7%

CCCn1cnc2c(c1=N)C(c1ccc(OC)cc1)c1sc3c(C)cccc3c1O2 (centres undefined)
inactive: SR leukemia 27% | OVCAR-8 ovarian 23.9% | OVCAR-5 ovarian 32.4% | OVCAR-4 ovarian 75.3% | SK-OV-3 ovarian 49% | IGROV1 ovarian 18.4% | HS 578T breast 10.5%
active: RPMI-8226 leukemia -3.63% | OVCAR-3 ovarian 7.94%

Cn1ccnc1C(=O)/C=C/c1ccc(CNC(=O)c2ccc(Cl)cc2)cc1
inactive: OVCAR-8 ovarian 24.6% | OVCAR-5 ovarian 11% | OVCAR-4 ovarian 37.9% | SK-OV-3 ovarian 43.1% | IGROV1 ovarian 12.2% | OVCAR-3 ovarian 17% | HS 578T breast 28.1%
active: SR leukemia 4.17% | RPMI-8226 leukemia -13.7%

C#CC(=O)N(c1ccc(OC)cc1OC)C(C(=O)NCC(=O)OCC)c1cccs1 (centres undefined)
inactive: OVCAR-8 ovarian 46.6% | OVCAR-4 ovarian 116% | SK-OV-3 ovarian 89.5% | HS 578T breast 20.9% | NCI/ADR-RES ovarian 87.5%
active: SR leukemia -25% | RPMI-8226 leukemia -55.3% | OVCAR-5 ovarian 2.13% | IGROV1 ovarian -58.1% | OVCAR-3 ovarian -58.9%

O=C(NNc1nc2cc(F)c(F)cc2n2c(CN3CC4CNCC4C3)ccc12)c1ncccn1 (centres undefined)
inactive: RPMI-8226 leukemia 18.7% | OVCAR-5 ovarian 40% | OVCAR-4 ovarian 21.6% | IGROV1 ovarian 14.9% | OVCAR-3 ovarian 34.6% | HS 578T breast 71.5% | NCI/ADR-RES ovarian 62.3%
active: SR leukemia 1.34% | OVCAR-8 ovarian 7.54% | SK-OV-3 ovarian 7.21%

CC1(C)CC[C@]2(C(=O)N3CCOCC3)CC[C@]3(C)C(=CC[C@@H]4[C@@]5(C)C/C(=C/c6ccccn6)C(=O)C(C)(C)[C@@H]5CC[C@]43C)[C@@H]2C1
inactive: SR leukemia 22.5% | RPMI-8226 leukemia 15.9% | OVCAR-8 ovarian 77.9% | OVCAR-5 ovarian 88.4% | OVCAR-4 ovarian 36.1% | SK-OV-3 ovarian 108% | IGROV1 ovarian 65.3% | OVCAR-3 ovarian 70.2% | HS 578T breast 81.6%

Cc1nc2ncc(-c3ccc4ncnc(NCc5ccccc5)c4c3)cc2[nH]1
inactive: SR leukemia 78.3% | RPMI-8226 leukemia 75.5% | OVCAR-8 ovarian 76.9% | OVCAR-5 ovarian 42.6% | OVCAR-4 ovarian 48% | SK-OV-3 ovarian 52.5% | IGROV1 ovarian 16.8% | OVCAR-3 ovarian 39.2% | HS 578T breast 29.2%

Source: PubChem BioAssay (NCI)
